T1: UNK ZnF1-3 (human, UniProt Q9C0B0 31-174)
T1 sequence: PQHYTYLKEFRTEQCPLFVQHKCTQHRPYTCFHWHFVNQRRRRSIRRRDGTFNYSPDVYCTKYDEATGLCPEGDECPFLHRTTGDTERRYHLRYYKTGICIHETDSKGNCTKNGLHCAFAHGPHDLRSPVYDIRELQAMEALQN

B1: 12329608_12331292_3055_3pUTR_ENSMUSG00000032625_ENSMUST00000046121|mouse|control|control (ssRNA)
RNA: GGGAGUUCUACAGUCCGACGAUCGAGGGUACAAAUGAGAGUUUUUACAUUUUUCCUUCUUUUUACUUUUCCCAACAAUAGCACGCUUUCUGGUCCUAACUGCACCGCAGUCUCCGUUGCAUGAAGAAAACUUGGACCAGCUGGCAACAGAGGAUUGAGCAUCA
B2: chr7:28421298:28421299:+_ENSMUSG00000004056_ENSMUST00000051356|mus_hu|FALSE|FALSE (ssRNA)
RNA: GGGAGUUCUACAGUCCGACGAUCCAUCAUCUCGUACAUGACCACACCCAGCCCCCACCAGUCCACGGCCCGGCCAUAGUCAUUGUCCUCCAGCACCUCAGGCGCCAGGUACUCCGGGGUCCCACAGAAGGUUUUCAUGGUGGCCAACAGAGGAUUGAGCAUCA
B3: chr7:151048522:151048523:+_ENSG00000013374_ENST00000566856|hu_mus|hu_hu_hu_mus_True|48_108 (ssRNA)
RNA: GGGAGUUCUACAGUCCGACGAUCCUGCUUCUUAUUUAUUACGAUCUUGAUGUAAUUUUCUUGAAAUCCGAAAGUUUCAGCUAUUUGGGACCUCAGUUCUCUACCAGUGACAUGCAAGCGGGUCUCCAACAAGCUUUUCUUAUCCAACAGAGGAUUGAGCAUCA
B4: chr7:52357369:52357370:-_ENSMUSG00000003420_ENSMUST00000003512|mus_hu|FALSE|FALSE (ssRNA)
RNA: GGGAGUUCUACAGUCCGACGAUCGUGCUCCCGCAGGCGGUGCGGGCAGGAGAAUAGCAGGAAGGUGAGCUCCUUGUUGGCCGCCUUGUCCUGCUGCUGCCACCGCUGACUGAUAGCCAGGGCCUCGGGCCAGUCCCCACCCCACAACAGAGGAUUGAGCAUCA
B5: chr5:132440482:132440483:+_ENSG00000170606_ENST00000304858|hu_hu|FALSE|FALSE (ssRNA)
RNA: GGGAGUUCUACAGUCCGACGAUCUUAAAGCAUAAUUAGAGCUCCUGCCAUGUAAGUCAUAAUGAAAAGUCUGCUGGAUAGCUAGAGCUGUAGCUAUAGCUCAACUUUCCAAAACAAACUUAUUCUUGUAGACACAUGGUUAAACAACAGAGGAUUGAGCAUCA
B6: chr8:101271117:101271118:-_ENSG00000034677_ENST00000519449|hu_mus|motif|central (ssRNA)
RNA: GGGAGUUCUACAGUCCGACGAUCGCAAUCACUGGAGCCGUGACUACAGGACGUUCUCAUGCUUUCUAAGUCUGAGCAGCGGAAUUCAGAAAAAUGACUGGAGUGGGAAUCUGCUACAGACGGCAUGCUGUCACUGAGGGAUGGCAACAGAGGAUUGAGCAUCA
B7: 46683936_46684056_841_CDS_ENSMUSG00000033319_ENSMUST00000036226|mouse|control|control (ssRNA)
RNA: GGGAGUUCUACAGUCCGACGAUCUCGAAGAGGAGUUGAGUUGGUUAAAGUCGUGUUGUUGACAGAUGCUCCGUGAUUUAACAAAGACUGGACAACCUUCAGAUGUCCUGCUGCAGAAGCGGCCCAUAAAGGGGGGGCCCCCUCCAACAGAGGAUUGAGCAUCA
B8: chr22:36164377:36164378:-_ENSG00000100320_ENST00000405409|hu_mus|FALSE|FALSE (ssRNA)
RNA: GGGAGUUCUACAGUCCGACGAUCACGGCCCUCUACCACGGUGCCGUGCAAUUUCUCCCUGGCCCUGUCUGCAUCAGCACUAUUCUCGAAAGUUACGAACCCGAAUCCCUUGGAGCCGCGCUCAUUAAAGAUUAUUUCCACAUCCAACAGAGGAUUGAGCAUCA
B9: chr17:3572670:3572671:+_ENSG00000127774_ENST00000248378|hu_hu|FALSE|FALSE (ssRNA)
RNA: GGGAGUUCUACAGUCCGACGAUCGUAGGUGAAGAGGCCCCCGAUGAGGCCUCCUGUAAAGAGAGGUCUCCGUGAUUUGAAAUAUUUGUUCCACCUCCUUCCCGCCUUGAGAAUGAGGAGCAGGGAGAGCAGGACGGAGGCGAGCAACAGAGGAUUGAGCAUCA
B10: chr2:47387770:47387771:-_ENSG00000143933_ENST00000272298|hu_mus|hu_hu_hu_mus_True|1_38 (ssRNA)
RNA: GGGAGUUCUACAGUCCGACGAUCAAGGUUUAAGGACAAUGACAGUAAGAUAAGGGAAGAAAACAUGGAGGAAUGAAGUCCUAAUUACUAUACAUGCAUAUUUUUUUACAGUAGGGGGGGGGAACCUUUUACAGAUAUUACAAACAACAGAGGAUUGAGCAUCA
B11: chr9:35286173:35286174:+_ENSMUSG00000038119_ENSMUST00000042842|mus_mus|FALSE|FALSE (ssRNA)
RNA: GGGAGUUCUACAGUCCGACGAUCAGUAUUAUUGUUACUUGAUGGAACAUACGUCCAUUUCAGCAUGAUCUGAGUGUCGCUAACAGCCUCUGUGUAUGCGAUGUGAGGUCCAGUUAUUGGGCGAUUGGAAAAACGAUUUGGGAACAACAGAGGAUUGAGCAUCA
B12: chrX:98862621:98862622:+_ENSMUSG00000034160_ENSMUST00000044475|mus_hu|mus_mus_mus_hu_False|58_88 (ssRNA)
RNA: GGGAGUUCUACAGUCCGACGAUCCUGCAUCUCCUUUAGAGUGUUUCCCAUAUUGGAGUAGGCAUCAGCAAAGGUAGGACUAAUUCGAAUAGCCUCCUUAUAAUGCAUCAGAGCUUCCUGCAGUUUUCCCUGCUGCUGCAGUACCAACAGAGGAUUGAGCAUCA
B13: chr2:32089778:32089779:+_ENSMUSG00000039262_ENSMUST00000036691|mus_hu|FALSE|FALSE (ssRNA)
RNA: GGGAGUUCUACAGUCCGACGAUCUAAACAAGCUGCACAUUACACCUCUAGCCAUCGUCUGCCCUUUCAAAUAUCUGGUCUACAUGGAAAGACAAAGAGGAAAGGCCAAAACAUAAACAAAAGGAAACAAAAACAAAACACAACCAACAGAGGAUUGAGCAUCA
B14: chr5:28742860:28742861:+_ENSMUSG00000048271_ENSMUST00000114884|mus_mus|FALSE|FALSE (ssRNA)
RNA: GGGAGUUCUACAGUCCGACGAUCAGAAUCUCUUGAAAAAGAAAAGGUGAGAUUUCCUCCUCAAGAAGAGUAUCAAUAUAAUAAGGAUUUAACAAAUGUGGCCAAGCCAAGGGCAGCAUAAGGUUAUGUUCAGGUAAGCAGCUGCAACAGAGGAUUGAGCAUCA

The full ranking holds about 24,000 sequences; the median of “enrichment r” is about 0.99, and the highest 2% start at about 3.7. Not all results are given here.

For 14 molecules, binding signal results are on record in PMC12136788.

The experiment concerns the target T1, UNK ZnF1-3. The experiment is described as follows: nsRBNS (natural sequence RNA bind-n-seq); RBNS binding buffer (assumed for nsRBNS): 25 mM Tris pH 7.5, 150 mM KCl, 3 mM MgCl2, 0.01% Triton X-100, 500 ug/ml BSA, 20 U/ml SUPERase-In, 4 C; UNK is unkempt and MSI1 is Musashi-1; names of the RNAs are library labels; protein concentration not given here; high values mean tight binding.
With B1, the binding signal was determined as 0.4 enrichment R. Then B2, with 1.8 enrichment R.

On to B3, for which the binding signal stood at 0.712 enrichment R. Then B4, with 0.754 enrichment R; and B5, with 0.424 enrichment R. Then B6, with 1.45 enrichment R; and B7, with 1.3 enrichment R. With B8 the figure was 1.19 enrichment R. B9 returned a binding signal of 1.1 enrichment R. Then B10, with 2.41 enrichment R; and B11, with 0.899 enrichment R.

Molecule B12 gave a binding signal of 0.89 enrichment R. Then B13, with 2.59 enrichment R; and B14, with 1.72 enrichment R.
